The results in this text go back to PMC7862700, “An all-to-all approach to the identification of sequence-specific readers for epigenetic DNA modifications on cytosine”.

What all share (assay): DAPPL (digital affinity profiling via proximity ligation, sequencing); 10 mM Tris-HCl pH 7.5, 50 mM NaCl, 1 mM DTT, 4% glycerol, room temperature, 30 min; GST-TFs on glutathione beads, 16-mer random dsDNA library, 0.1% formaldehyde crosslink after washing; high values mean tight binding
One assay deals with T1, FEV (Homo sapiens, UniProt Q99581 1-238).
T1 sequence: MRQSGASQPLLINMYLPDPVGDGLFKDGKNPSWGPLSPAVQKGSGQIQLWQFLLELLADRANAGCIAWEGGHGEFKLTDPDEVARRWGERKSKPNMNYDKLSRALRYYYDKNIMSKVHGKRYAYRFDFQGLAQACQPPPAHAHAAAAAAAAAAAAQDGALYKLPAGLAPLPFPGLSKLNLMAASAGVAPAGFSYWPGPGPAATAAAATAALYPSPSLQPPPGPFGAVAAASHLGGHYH
Conditions: protein: recombinant; tags: N-terminal GST; dsDNA, one strand shown. Summed up:
(§1)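 Sequencing on an Illumina NextSeq500 followed washing, crosslinking with 0.1% formaldehyde, proximity ligation (BsaI/T4 ligase, 1 h, 37 °C) and PCR amplification of pools that had been incubated for 30 min at room temperature with 200 nmole of a random double-stranded 16-mer DNA library in Tris/NaCl/DTT/glycerol buffer. Each pool held DNA-barcoded human transcription factors, expressed in yeast as GST fusions and captured on glutathione beads, plus a tag-only sample. Binding signal is a hexamer's read frequency for a factor divided by its frequency in the tag-only sample.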

For another assay, the target named is ETV5 (Homo sapiens, UniProt P41161 1-510). To be noted: protein: recombinant; tags: N-terminal GST; dsDNA, one strand shown. The gist of the method:
as §1

A further assay addresses HSF1 (Homo sapiens, UniProt Q00613 1-529). Conditions: protein: recombinant; tags: N-terminal GST; chain copies: 3; dsDNA, one strand shown. Summed up: as §1
The target in the next assay is T2, SPIC (Homo sapiens, UniProt Q8N5J4 1-248).
T2 sequence: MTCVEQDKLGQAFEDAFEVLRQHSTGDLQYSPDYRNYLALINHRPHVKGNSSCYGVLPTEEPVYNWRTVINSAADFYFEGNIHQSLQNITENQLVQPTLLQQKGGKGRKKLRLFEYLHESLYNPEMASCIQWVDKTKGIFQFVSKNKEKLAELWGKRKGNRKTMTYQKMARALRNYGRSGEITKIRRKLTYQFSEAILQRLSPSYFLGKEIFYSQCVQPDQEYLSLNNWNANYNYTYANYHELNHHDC
Conditions: protein: recombinant; tags: N-terminal GST; dsDNA, one strand shown. Summed up:
as §1

The target in the next assay is ELF4 (Homo sapiens, UniProt Q99607 1-663). Conditions: protein: recombinant; tags: N-terminal GST; dsDNA, one strand shown. The gist of the method: as §1
Chain of ELF4 (Q99607 whole entry): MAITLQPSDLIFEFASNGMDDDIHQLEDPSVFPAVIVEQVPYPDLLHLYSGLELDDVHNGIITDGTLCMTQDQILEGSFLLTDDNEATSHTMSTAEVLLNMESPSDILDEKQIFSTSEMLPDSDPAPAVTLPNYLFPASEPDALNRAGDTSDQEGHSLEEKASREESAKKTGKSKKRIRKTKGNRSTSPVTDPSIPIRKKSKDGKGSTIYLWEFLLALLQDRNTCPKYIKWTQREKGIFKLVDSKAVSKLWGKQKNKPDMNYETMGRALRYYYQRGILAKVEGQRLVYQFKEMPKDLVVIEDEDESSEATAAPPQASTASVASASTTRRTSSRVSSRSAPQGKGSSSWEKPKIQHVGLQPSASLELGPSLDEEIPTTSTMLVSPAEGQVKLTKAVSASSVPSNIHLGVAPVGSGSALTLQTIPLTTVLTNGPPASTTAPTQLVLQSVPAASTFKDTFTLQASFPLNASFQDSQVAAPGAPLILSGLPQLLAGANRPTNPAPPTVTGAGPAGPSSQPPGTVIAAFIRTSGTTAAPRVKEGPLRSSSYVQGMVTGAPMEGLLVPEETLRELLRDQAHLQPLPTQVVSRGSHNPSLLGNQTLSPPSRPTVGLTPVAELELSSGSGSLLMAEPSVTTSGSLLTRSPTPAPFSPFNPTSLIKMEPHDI
Another assay addresses T3, ELK4 (Homo sapiens, UniProt P28324-2 1-405).
T3 sequence: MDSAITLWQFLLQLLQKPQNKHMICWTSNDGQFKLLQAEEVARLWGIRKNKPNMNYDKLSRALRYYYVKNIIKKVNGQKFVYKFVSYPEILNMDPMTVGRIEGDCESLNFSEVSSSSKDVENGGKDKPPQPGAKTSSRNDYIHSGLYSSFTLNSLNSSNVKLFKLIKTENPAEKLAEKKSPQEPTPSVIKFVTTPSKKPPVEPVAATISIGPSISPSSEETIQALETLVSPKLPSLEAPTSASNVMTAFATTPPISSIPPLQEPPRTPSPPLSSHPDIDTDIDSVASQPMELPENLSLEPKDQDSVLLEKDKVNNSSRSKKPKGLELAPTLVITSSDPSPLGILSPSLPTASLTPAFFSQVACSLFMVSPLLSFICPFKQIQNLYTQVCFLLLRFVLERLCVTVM
Conditions: protein: recombinant; tags: N-terminal GST; dsDNA, one strand shown. The gist of the method:
as §1

Another assay concerns the target T4, ETV2 (Homo sapiens, UniProt O00321 1-342).
T4 sequence: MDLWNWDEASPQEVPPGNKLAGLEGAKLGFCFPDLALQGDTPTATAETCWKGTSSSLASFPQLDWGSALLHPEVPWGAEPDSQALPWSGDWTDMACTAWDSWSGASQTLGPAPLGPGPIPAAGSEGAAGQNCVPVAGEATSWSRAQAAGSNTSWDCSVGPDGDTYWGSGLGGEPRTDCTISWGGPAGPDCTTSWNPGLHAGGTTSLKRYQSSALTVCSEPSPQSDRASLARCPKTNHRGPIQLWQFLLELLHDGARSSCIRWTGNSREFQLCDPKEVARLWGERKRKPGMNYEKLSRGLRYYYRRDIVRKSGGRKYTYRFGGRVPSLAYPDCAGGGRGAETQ
Conditions: protein: recombinant; tags: N-terminal GST; dsDNA, one strand shown. The gist of the method:
as §1

The target in a further assay is T5, ELF3 (Homo sapiens, UniProt P78545 1-371).
T5 sequence: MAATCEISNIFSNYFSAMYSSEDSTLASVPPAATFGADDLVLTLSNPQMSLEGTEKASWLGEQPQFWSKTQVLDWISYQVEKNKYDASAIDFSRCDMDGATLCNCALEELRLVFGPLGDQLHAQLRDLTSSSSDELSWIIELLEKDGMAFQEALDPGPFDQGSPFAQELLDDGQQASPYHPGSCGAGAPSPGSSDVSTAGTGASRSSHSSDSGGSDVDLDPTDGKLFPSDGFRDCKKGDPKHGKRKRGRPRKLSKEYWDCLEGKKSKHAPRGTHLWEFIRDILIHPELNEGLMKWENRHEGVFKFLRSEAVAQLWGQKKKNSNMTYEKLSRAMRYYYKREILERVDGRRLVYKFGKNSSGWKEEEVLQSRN
Conditions: protein: recombinant; tags: N-terminal GST; dsDNA, one strand shown. Summed up:
as §1

The next assay has as its target CRX (Homo sapiens, UniProt O43186 1-299). To be noted: protein: recombinant; tags: N-terminal GST; dsDNA, one strand shown. Summed up:
as §1

In the next assay the target is ETV1 (Homo sapiens, UniProt P50549 1-477). To be noted: protein: recombinant; tags: N-terminal GST; dsDNA, one strand shown. The gist of the method: as §1
Chain of ETV1 (P50549 whole entry): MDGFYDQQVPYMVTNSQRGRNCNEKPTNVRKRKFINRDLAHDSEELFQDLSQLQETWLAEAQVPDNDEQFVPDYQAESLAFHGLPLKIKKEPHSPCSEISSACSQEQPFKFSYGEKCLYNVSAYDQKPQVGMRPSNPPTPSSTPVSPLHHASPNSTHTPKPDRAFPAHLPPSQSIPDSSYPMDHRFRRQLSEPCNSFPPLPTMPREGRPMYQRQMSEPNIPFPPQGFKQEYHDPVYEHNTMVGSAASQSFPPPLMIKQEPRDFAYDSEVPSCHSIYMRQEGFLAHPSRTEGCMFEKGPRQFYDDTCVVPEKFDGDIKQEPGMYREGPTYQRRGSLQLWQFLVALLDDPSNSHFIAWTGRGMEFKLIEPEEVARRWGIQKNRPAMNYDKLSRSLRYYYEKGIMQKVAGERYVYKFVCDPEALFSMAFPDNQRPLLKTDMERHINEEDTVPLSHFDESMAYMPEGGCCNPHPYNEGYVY
In another assay the target is T6, ERF (Homo sapiens, UniProt P50548 1-548).
T6 sequence: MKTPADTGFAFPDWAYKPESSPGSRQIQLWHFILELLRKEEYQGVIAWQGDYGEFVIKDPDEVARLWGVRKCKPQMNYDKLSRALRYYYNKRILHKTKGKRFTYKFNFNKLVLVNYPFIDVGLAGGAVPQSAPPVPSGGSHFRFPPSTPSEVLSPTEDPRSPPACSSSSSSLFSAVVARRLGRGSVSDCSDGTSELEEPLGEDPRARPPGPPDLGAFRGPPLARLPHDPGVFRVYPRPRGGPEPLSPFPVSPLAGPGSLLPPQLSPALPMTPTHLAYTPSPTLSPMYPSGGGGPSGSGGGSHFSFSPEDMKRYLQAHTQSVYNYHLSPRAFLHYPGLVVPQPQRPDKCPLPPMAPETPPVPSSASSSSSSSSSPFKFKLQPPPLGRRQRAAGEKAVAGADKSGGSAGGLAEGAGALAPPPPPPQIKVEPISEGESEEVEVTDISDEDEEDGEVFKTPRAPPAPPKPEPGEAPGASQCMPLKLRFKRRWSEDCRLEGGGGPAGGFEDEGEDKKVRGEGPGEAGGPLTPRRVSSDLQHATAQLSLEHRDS
To be noted: protein: recombinant; tags: N-terminal GST; dsDNA, one strand shown. Summed up: as §1

In another assay the target is T7, ETV3L (Homo sapiens, UniProt Q6ZN32 1-361).
T7 sequence: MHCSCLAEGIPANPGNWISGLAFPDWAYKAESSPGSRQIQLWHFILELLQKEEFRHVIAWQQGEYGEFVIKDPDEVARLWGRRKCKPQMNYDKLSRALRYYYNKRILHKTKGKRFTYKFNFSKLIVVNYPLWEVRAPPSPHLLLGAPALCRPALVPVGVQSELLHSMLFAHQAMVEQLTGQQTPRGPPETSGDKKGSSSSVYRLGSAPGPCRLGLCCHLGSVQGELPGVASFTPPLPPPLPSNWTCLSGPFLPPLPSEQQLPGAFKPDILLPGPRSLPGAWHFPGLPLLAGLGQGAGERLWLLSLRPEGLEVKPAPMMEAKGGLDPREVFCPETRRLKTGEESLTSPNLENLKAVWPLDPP
Conditions: protein: recombinant; tags: N-terminal GST; dsDNA, one strand shown. The gist of the method: as §1

The next assay has as its target T8, ETS2 (Homo sapiens, UniProt P15036 1-469).
T8 sequence: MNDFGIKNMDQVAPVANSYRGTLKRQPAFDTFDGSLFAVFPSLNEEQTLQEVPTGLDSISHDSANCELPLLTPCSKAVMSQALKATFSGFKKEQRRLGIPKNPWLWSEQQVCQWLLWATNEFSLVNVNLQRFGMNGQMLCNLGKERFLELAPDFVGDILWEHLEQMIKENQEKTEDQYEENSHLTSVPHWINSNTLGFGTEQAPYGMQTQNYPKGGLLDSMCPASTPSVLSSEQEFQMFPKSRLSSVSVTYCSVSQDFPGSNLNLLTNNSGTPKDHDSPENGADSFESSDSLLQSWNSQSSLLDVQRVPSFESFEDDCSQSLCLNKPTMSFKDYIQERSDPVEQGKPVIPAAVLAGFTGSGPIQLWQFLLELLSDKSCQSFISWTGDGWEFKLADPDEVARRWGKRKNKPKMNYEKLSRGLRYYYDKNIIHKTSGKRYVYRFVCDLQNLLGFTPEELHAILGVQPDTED
Conditions: protein: recombinant; tags: N-terminal GST; dsDNA, one strand shown. The gist of the method:
as §1

For the next assay, the target named is T9, SPDEF (Homo sapiens, UniProt O95238 1-335).
T9 sequence: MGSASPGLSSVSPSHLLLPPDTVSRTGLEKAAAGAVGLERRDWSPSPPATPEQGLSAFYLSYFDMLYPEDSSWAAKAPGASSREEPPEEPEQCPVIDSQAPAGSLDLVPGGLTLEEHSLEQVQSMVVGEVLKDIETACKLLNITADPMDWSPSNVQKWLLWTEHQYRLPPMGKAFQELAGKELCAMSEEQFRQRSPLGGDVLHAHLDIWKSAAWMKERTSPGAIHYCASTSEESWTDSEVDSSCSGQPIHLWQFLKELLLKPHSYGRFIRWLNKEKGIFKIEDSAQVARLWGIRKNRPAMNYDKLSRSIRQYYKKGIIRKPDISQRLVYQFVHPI
To be noted: protein: recombinant; tags: N-terminal GST; dsDNA, one strand shown. Summed up: as §1

A further assay deals with T10, ETV7 (Homo sapiens, UniProt Q9Y603 1-341).
T10 sequence: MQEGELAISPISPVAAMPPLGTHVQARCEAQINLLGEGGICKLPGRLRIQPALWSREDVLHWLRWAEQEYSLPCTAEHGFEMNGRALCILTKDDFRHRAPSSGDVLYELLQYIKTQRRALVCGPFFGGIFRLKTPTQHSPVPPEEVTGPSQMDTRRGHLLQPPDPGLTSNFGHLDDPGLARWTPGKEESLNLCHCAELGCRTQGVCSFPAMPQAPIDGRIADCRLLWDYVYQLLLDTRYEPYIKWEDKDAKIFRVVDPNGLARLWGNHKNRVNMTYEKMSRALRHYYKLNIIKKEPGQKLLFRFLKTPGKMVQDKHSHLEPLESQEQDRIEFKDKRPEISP
Conditions: protein: recombinant; tags: N-terminal GST; dsDNA, one strand shown. Summed up: as §1

The next assay addresses T11, ELF5 (Homo sapiens, UniProt Q9UKW6-2 1-255).
T11 sequence: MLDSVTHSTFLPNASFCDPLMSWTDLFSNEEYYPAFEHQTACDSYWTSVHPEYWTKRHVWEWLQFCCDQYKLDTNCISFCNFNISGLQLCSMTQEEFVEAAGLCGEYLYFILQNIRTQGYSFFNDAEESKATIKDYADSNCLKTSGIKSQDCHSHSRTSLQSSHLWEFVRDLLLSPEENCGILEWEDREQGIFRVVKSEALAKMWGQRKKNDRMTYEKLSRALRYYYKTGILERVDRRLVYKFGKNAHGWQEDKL
Conditions: protein: recombinant; tags: N-terminal GST; dsDNA, one strand shown. Summed up: as §1

The target in a further assay is T12, ETV3 (Homo sapiens, UniProt P41162-2 1-143).
T12 sequence: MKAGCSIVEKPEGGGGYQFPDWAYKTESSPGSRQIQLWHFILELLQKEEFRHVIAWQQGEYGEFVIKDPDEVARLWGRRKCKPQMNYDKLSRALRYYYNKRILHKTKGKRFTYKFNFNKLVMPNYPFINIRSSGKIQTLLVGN
Conditions: protein: recombinant; tags: N-terminal GST; dsDNA, one strand shown. The gist of the method:
as §1

The next assay concerns the target ETV6 (Homo sapiens, UniProt P41212 1-452). To be noted: protein: recombinant; tags: N-terminal GST; dsDNA, one strand shown. Summed up: as §1

Chain of ETV5 (P41161 whole entry): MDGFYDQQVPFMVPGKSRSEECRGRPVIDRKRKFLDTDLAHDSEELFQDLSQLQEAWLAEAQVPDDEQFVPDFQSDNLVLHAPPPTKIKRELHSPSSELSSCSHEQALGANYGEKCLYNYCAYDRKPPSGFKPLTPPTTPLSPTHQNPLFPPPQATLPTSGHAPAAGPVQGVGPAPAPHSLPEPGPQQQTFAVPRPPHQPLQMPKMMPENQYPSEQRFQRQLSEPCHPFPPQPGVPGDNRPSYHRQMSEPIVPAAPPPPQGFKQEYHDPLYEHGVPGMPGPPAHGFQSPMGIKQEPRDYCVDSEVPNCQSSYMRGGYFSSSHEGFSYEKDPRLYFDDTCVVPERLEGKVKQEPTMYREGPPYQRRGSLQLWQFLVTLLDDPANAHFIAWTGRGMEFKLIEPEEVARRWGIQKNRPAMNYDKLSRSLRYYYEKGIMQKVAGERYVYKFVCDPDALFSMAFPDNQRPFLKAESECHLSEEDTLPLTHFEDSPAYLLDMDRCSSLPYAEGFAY
Chain of ETV6 (P41212 whole entry): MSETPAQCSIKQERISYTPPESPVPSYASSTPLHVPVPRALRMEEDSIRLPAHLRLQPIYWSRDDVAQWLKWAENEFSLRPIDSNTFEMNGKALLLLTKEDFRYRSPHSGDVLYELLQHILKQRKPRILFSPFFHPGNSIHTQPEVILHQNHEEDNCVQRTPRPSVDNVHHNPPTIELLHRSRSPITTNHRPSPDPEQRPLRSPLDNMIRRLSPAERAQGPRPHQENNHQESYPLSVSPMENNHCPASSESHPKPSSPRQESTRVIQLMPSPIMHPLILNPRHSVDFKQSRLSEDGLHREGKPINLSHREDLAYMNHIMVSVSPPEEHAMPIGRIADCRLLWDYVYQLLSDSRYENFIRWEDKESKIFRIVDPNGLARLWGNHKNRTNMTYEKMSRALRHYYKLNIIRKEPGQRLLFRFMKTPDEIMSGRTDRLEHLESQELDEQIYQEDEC
Chain of HSF1 (Q00613 whole entry): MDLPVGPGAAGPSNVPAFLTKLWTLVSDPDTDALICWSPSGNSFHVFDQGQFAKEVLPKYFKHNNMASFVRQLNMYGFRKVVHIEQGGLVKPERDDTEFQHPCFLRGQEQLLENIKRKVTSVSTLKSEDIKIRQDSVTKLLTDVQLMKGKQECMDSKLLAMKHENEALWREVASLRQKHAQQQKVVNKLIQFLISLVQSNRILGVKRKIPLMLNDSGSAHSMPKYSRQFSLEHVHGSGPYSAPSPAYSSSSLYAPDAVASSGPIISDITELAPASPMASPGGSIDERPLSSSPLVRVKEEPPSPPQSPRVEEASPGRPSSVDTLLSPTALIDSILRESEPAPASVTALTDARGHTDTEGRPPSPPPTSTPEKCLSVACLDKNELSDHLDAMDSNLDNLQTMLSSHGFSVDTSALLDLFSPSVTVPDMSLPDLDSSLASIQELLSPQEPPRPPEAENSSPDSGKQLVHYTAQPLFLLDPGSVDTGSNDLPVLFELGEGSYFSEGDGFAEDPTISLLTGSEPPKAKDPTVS
Chain of CRX (O43186 whole entry): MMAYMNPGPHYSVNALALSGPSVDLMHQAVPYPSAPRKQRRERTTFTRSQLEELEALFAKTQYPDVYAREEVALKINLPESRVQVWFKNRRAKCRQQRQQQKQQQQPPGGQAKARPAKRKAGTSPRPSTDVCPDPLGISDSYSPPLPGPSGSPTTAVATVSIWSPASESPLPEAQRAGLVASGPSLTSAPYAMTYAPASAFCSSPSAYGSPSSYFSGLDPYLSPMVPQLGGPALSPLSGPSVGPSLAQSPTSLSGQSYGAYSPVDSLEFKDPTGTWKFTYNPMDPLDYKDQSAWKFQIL

For the sequence ATTCGT, the binding signal with FEV was 1.12 fold enrichment (6-mer frequency, TF over GST control); in the assay with ETV5, 1.19 fold enrichment (6-mer frequency, TF over GST control); with HSF1, 1.27 fold enrichment (6-mer frequency, TF over GST control); with SPIC, 1.25 fold enrichment (6-mer frequency, TF over GST control); with ELF4, 1.24 fold enrichment (6-mer frequency, TF over GST control); in the assay with ELK4, 1.11 fold enrichment (6-mer frequency, TF over GST control). Moreover, the binding signal is 1.16 fold enrichment (6-mer frequency, TF over GST control) with ETV2; 1.37 fold enrichment (6-mer frequency, TF over GST control) in the assay with ELF3; 1.28 fold enrichment (6-mer frequency, TF over GST control) with CRX; 1.14 fold enrichment (6-mer frequency, TF over GST control) with ETV1; 1.22 fold enrichment (6-mer frequency, TF over GST control) in the assay with ERF; 1.16 fold enrichment (6-mer frequency, TF over GST control) with ETV3L. Besides, the binding signal in the assay with ETS2 was 1.26 fold enrichment (6-mer frequency, TF over GST control); in the assay with SPDEF, 1.18 fold enrichment (6-mer frequency, TF over GST control); with ETV7, 1.34 fold enrichment (6-mer frequency, TF over GST control); in the assay with ELF5 it was 1.11 fold enrichment (6-mer frequency, TF over GST control); with ETV3 it was 1.28 fold enrichment (6-mer frequency, TF over GST control); with ETV6, 1.11 fold enrichment (6-mer frequency, TF over GST control).
